Results as given in ChEMBL document CHEMBL3433997, “St. Jude Leishmania screening dataset” (2016).

target: Glucose transporter (Leishmania mexicana) (UniProt O61059); experiment: ST_JUDE_LEISH: Cytotoxicity at 2uM final concentration against transgenic Leishmania Mexicana promastigotes LmGT2 that are glucose transport deficient and complemented with the L. Mexicana glucose transporter 2. Activity is measured by DNA content using SYBR green in vitro; type: functional

| SMILES | inhibition [%] |
| --- | --- |
| C=C[C@]1(C)C[C@@H](OC(=O)c2n[nH]c3ccccc3c2=O)[C@]2(C)[C@H](C)CC[C@]3(CCC(=O)[C@H]32)[C@@H](C)[C@@H]1O | -0.71 |
| CN(C)C(CNC(=O)c1cc(-c2ccncc2)c(-c2ccc(NC(=O)Nc3cccc(F)c3)cc2)o1)c1ccccc1 (stereo not given) | 0.6 |
| CCc1cn(CCc2ccccc2)c2ccc(C(=O)N[C@@H](Cc3ccccc3)[C@H](O)CNC(C)(C)CCCC(C)C)cc12 | -2.99 |
| COc1ccc(CCCCN2C(=O)C(c3ccccc3)(c3ccccc3)N=C2N)cc1 | 0.32 |
| S=C(NCCCCCN1CCC(c2c[nH]c3ccccc23)CC1)Nc1cc(Cl)cc(Cl)c1 | 0.49 |
| COc1ccc2[nH]c(C(=O)Nc3ccc4[nH]c(-c5ccccc5)nc4c3)cc2c1 | 0.82 |
| CCCCCCCCc1c(C)[nH]c(C)c(Cl)c1=O | -0.99 |
| CCOc1cc(C(=O)N[C@@H](Cc2ccccc2)[C@H](O)CNCc2cc(OC)cc(OC)c2)cc(N2CCCC2=O)c1 | 2.86 |
| Cc1ccc(NC(=O)c2ccc(NCCCN(C)Cc3ccccc3)c([N+](=O)[O-])c2)cc1F | 2.68 |
| Cc1onc(-c2c(F)cccc2Cl)c1C(=O)Nc1ccccc1I | 2.12 |
| COc1ccc(NC(=O)CSc2nc(-c3ccccc3Cl)ns2)cc1OC | 2.58 |
| Cc1cc(O)c(CNC2CCCCC2)cc1C | 2.92 |
| CC(CN1CCN(C)CC1)C(=O)Nc1cccc(-c2ccc(-c3nc4cc(F)ccc4[nH]3)cc2)c1 (stereo not given) | 2.7 |
| CCc1cn2c3c(cc(C(=O)N[C@@H](Cc4ccccc4)[C@H](O)CNCc4ccccc4)cc13)N(C)S(=O)(=O)CC2 | 0.13 |
| COc1ccc(C2CC(=O)C3=C(C2)NC(C)=C(C(=O)OC(C)C)C3c2ccccc2F)cc1OC (stereo not given) | 1.65 |
| CC(=NNC(N)=O)C1=C(O)C(c2ccccc2)N(C2CCCCC2)C1=O (stereo not given) | -0.27 |
| COc1ccc2[nH]cc(C3CCN(CCC4CCN(C(=O)/C=C/c5ccc(Cl)c(Cl)c5)CC4)CC3)c2c1 | 1.93 |
| O=c1ccc2ccc(O)c(O)c2o1 | 4.39 |
| Cc1ccc(C2=NNC3(S2)C(=O)N(C)c2ccccc23)cc1 (stereo not given) | 9.09 |
| COc1cccc(CN2CCCC(CCC(=O)Nc3ccc(C(F)(F)F)cc3)C2)c1O (stereo not given) | 1.85 |
| CCN(CC)CCN(Cc1ccc(-c2ccc(C(F)(F)F)cc2)cc1)C(=O)Cn1c(SCc2ccc(F)cc2)nc(=O)c2sccc21 | 4.07 |
| CC(C)CCOc1ccc(NC(=O)c2cccs2)cc1 | 5.27 |
| O=C(Nc1ccc2c(ccn2C2CCCN(Cc3cc(F)cc(F)c3F)CC2)c1)c1ccco1 (stereo not given) | 2.17 |
| COc1cccc(C2C(C(=O)Nc3ccccc3)=C(C)N=c3sc(=Cc4ccc(O)cc4)c(=O)n32)c1 (stereo not given) | 16.8 |
| CN(C)S(=O)(=O)n1ccc2c3c(N)nc(N)nc3ccc21 | 29.3 |
